Measurements published in the antibiotic and cytotoxicity screens of Wong et al. (2023).
In all, about 39,000 compounds went through this assay and about 3,300 (8.5%) were called active. Shown is part of a subset that was picked to be rich in actives.

tested on: HepG2; experiment: cytotoxicity call (relative viability < 0.9); conditions: 10 µM

SMILES | cytotoxicity call
NCC[C@H]1CC[C@@H](NC(=O)Cc2ccncc2)[C@@H](CO)O1 | inactive
COc1ccc(S(=O)(=O)Nc2ccc3c(c2)C(=O)N([C@@H](C)CO)C[C@@H](C)[C@@H](CN(C)S(C)(=O)=O)OCCCC[C@@H](C)O3)cc1 | inactive
COc1ccc(NC(=O)N(C)C[C@H]2OCCCC[C@H](C)Oc3ccc(NC(=O)Nc4ccccc4)cc3C(=O)N([C@H](C)CO)C[C@@H]2C)cc1 | inactive
C=CCOC(=O)[C@@H]1[C@H]2C(=O)O[C@H](c3ccccc3)[C@H](c3ccccc3)N2[C@H](c2ccc(OCCOC(=O)[C@H]3C[C@H]4C(=O)NCC(=O)N4[C@H]3c3cccc(OCCO)c3)cc2)[C@@]12C(=O)Nc1ccccc12 | inactive
C[C@@H]1CN([C@@H](C)CO)C(=O)Cc2cc(NC(=O)c3ccncc3)ccc2O[C@@H]1CN(C)Cc1ccc(-c2ccccc2)cc1 | inactive
Cc1ccc(S(=O)(=O)Nc2ccc3c(c2)C(=O)N([C@H](C)CO)C[C@H](C)[C@H](CN(C)Cc2ccc(Cl)c(Cl)c2)OCCCC[C@H](C)O3)cc1 | inactive
COc1ccc(NC(=O)Nc2ccc3c(c2)C(=O)N([C@@H](C)CO)C[C@@H](C)[C@H](CN(C)S(=O)(=O)c2ccccc2)OCCCC[C@H](C)O3)cc1 | inactive
C[C@H](CO)N1C[C@H](C)[C@H](CN(C)Cc2ccc(C(=O)Nc3ccccc3N)cc2)Oc2c(NC(=O)Nc3cccc4ccccc34)cccc2C1=O | active
C[C@@H]1CN([C@H](C)CO)C(=O)Cc2cc(NS(=O)(=O)c3cccs3)ccc2O[C@@H]1CN(C)S(C)(=O)=O | inactive
COC(=O)[C@@H]1[C@@H](CO)[C@@H]2Cn3c(cccc3=O)[C@@H]2N1C(=O)C1CC1 | inactive
C[C@@H]1CCCCO[C@H](CN(C)Cc2ccccc2)[C@H](C)CN([C@@H](C)CO)C(=O)c2cc(NC(=O)NC3CCCCC3)ccc2O1 | active
Nc1nnc(-c2ccc([N+](=O)[O-])o2)o1 | inactive
O=c1[nH]c(=O)n([C@H]2C[C@H](O)[C@@H](CO)O2)cc1F | inactive
Nc1ncnc2c1ncn2C1OC(COP(=O)(O)O)C(O)C1O (stereo not drawn) | inactive
Cn1c(=O)c2[nH]c(C3CCCC3)nc2n(C)c1=O | inactive
NC(=O)[C@@]1(CCS(=O)(=O)c2ccccc2)N=C(c2ccc(OCCCO)cc2)O[C@H]1c1ccccc1 | inactive
COc1ccc(NC(=O)Nc2ccc3c(c2)C(=O)N([C@H](C)CO)C[C@@H](C)[C@H](CN(C)Cc2ccc(C(F)(F)F)cc2)OCCCC[C@@H](C)O3)cc1 | active
Cc1cccc2c3c(ccc12)C1=C(C(=O)C3=O)C(C)CO1 (stereo not drawn) | active
O=C(C[C@@H]1C[C@@H]2c3cc(NC(=O)Nc4ccc(C(F)(F)F)cc4)ccc3O[C@@H]2[C@H](CO)O1)NCCc1ccccc1 | inactive
COc1ccc(CN(C)C[C@H]2Oc3ccc(NC(=O)Nc4ccc(C(F)(F)F)cc4)cc3C(=O)N([C@@H](C)CO)C[C@H]2C)cc1 | active
CCCN(C)C[C@H]1OCCCC[C@H](C)Oc2ccc(NC(=O)Nc3cccc4ccccc34)cc2C(=O)N([C@@H](C)CO)C[C@H]1C | inactive
C[C@H]1CN([C@@H](C)CO)C(=O)c2cc(NC(=O)CCCN(C)C)ccc2O[C@@H]1CN(C)Cc1ccccc1 | inactive
C[C@@H]1CN([C@@H](C)CO)C(=O)c2cc(NC(=O)CCCCCC(=O)Nc3ccccc3N)ccc2O[C@H]1CN(C)Cc1ccc(C(F)(F)F)cc1 | inactive
